The record followed here is PubChem BioAssay (NCATS).

Assay [1] in a line: Cell Viability - NIH 3T3 (AID 541; active = well fitted curve in the direction sought with a large enough effect; an effect the other way counts as inactive or inconclusive;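 note: cells exposed to compound for 40 hours; plate controls were DMSO alone for no effect and tamoxifen positive control for full effect; nearly all actives have a fitted effect of over 25% in size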). Conditions: NIH 3T3 cell viability, qHTS; activity change, negative = cytotoxicity: at 92.2 µM (top of the series). In a few lines: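 Cells seeded at 1000/well, rested 5 hr at 37 °C, then dosed and incubated 40 hr at 37 °C. CellTiter-Glo added, 20 min room temperature, luminescence read. AC50 by Hill fit.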
For orientation: Quantitative high-throughput screening tests each substance at several concentrations.

For assay [2], the target named is Estrogen receptor (Homo sapiens) (UniProt P03372). The assay can be described thus: qHTS assay for small molecule antagonists of estrogen receptor alpha signaling (AID 588513; active = well fitted curve in the direction sought with a large enough effect in the signal ratio, with a control signal flat, not every such curve was filed as active; the % refers to the signal ratio; note: % is set by controls: 0 for no effect and ±100 for the full control effect). The gist of the method: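 Cells were plated at 5000/well and incubated 4 h at 37 C. Compounds were added as 1:2 dilution series, duplicates. 17-beta-estradiol (0.5nM final) was added for 18 h before CCF4 detection.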
Estrogen receptor (Homo sapiens), sequence (P03372 whole entry, looked up): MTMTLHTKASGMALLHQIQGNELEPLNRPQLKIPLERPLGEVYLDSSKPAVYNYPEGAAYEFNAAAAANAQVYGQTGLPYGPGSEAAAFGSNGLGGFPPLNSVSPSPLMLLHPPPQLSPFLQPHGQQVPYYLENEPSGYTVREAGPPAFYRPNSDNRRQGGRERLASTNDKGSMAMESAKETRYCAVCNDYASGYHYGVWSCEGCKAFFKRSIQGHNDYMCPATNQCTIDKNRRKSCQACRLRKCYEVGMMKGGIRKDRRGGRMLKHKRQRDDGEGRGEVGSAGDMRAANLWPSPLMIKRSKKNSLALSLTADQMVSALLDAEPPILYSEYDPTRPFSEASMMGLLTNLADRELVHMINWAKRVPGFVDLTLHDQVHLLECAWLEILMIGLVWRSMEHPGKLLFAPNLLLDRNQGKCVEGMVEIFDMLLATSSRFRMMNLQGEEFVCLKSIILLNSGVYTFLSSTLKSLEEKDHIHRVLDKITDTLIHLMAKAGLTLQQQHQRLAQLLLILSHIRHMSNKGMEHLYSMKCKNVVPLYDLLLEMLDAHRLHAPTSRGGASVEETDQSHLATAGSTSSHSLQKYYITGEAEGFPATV

The target in assay [3] is Glucocorticoid receptor (Homo sapiens) (UniProt P04150). The assay can be described thus: qHTS assay for small molecule antagonists of glucocorticoid receptor signaling (AID 588533; active = well fitted inhibition curve with a large enough effect in the signal ratio, with a control signal flat, not every such curve was filed as active; the % refers to the signal ratio;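 note: cells stimulated with 2 nM dexamethasone as agonist; % is set by controls: 0 for no effect and ±100 for the full control effect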). The gist of the method:
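Antagonist-mode qHTS: compound titrations added to GRE-bla HeLa cells, then dexamethasone 2 nM final; 18 h, 37 C. CCF4 FRET fluorescence normalized to dexamethasone and DMSO; IC50 from Hill fit.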

The target in assay [4] is Peroxisome proliferator-activated receptor delta (Homo sapiens) (UniProt Q03181). The assay can be described thus: qHTS assay for small molecule agonists of peroxisome proliferator-activated receptor delta signaling (AID 588534).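 Note: 0% = DMSO basal wells and 100% = positive control agonist at 10 µM.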 In a few lines:
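Agonist-mode qHTS; reporter cells, 5 hrs 37 C pre-incubation; compound titration, 18 hrs 37 C; CCF4 dye, 2 hrs RT; fluorescence read. EC50/efficacy via Hill fit.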

Assay [5] is described as follows: qHTS assay for small molecule antagonists of peroxisome proliferator-activated receptor delta signaling (AID 588535; active = well fitted inhibition curve with a large enough effect in the signal ratio, with a control signal flat, not every such curve was filed as active; the % refers to the signal ratio;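 for max response: cells co-treated with a PPAR-delta agonist as stimulator during compound exposure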). The note with it: HEK293T PPARd-UAS-bla, beta-lactamase FRET ratio, 18 h; 460 nm channel. The gist of the method:
(§1)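 Titrations were run on PPAR-delta-UAS-bla HEK293T cells in charcoal/dextran-stripped serum, incubated 18 h at 37 C. CCF4 fluorescence (460/530 nm) after 2 h RT; Hill equation yields IC50 and maximal response.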

The target in assay [6] is Peroxisome proliferator-activated receptor delta (Homo sapiens) (UniProt Q03181). The assay is described as above. In a few lines: as §1
Peroxisome proliferator-activated receptor delta (Homo sapiens), sequence (Q03181 whole entry, looked up): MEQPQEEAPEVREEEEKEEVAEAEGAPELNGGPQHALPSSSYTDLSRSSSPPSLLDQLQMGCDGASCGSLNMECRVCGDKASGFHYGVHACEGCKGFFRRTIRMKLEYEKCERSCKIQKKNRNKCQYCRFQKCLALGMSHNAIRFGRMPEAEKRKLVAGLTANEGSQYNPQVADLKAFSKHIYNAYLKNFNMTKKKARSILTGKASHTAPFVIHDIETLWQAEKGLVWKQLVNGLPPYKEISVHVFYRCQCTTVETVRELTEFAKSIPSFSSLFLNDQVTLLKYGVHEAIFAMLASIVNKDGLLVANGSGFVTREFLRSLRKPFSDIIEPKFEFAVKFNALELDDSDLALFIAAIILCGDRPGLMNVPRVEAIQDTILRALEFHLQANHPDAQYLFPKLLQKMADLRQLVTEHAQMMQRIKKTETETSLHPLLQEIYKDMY
For assay [7], the target named is Peroxisome proliferator-activated receptor gamma (Homo sapiens) (UniProt P37231). The assay can be described thus: qHTS assay for small molecule antagonists of peroxisome proliferator-activated receptor gamma signaling (AID 588537; active = well fitted inhibition curve with a large enough effect in the signal ratio, with a control signal flat, not every such curve was filed as active; the % refers to the signal ratio;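 note: reporter cells co-stimulated with 50 nM rosiglitazone agonist during compound treatment; % of control where 0% means no effect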). In a few lines:
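Antagonist-mode β-lactamase reporter screen run as a titration series. HEK293 PPARγ-UAS-bla cells are stimulated with rosiglitazone (50 nM final) for 16 h, then CCF4 is read at 460/530 nm. Data are scaled between DMSO and rosiglitazone and fitted to the Hill equation.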

Assay [8] concerns the target Thyroid hormone receptor beta (Homo sapiens) (UniProt P10828). The assay can be described thus: qHTS assay for small molecule agonists of thyroid hormone receptor beta signaling (AID 588545).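 Note: 0% = DMSO only and 100% = 10 nM T3.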 The gist of the method:
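Beta-lactamase reporter activity under TR response element control is measured in HEK 293 cells after 18 hrs compound exposure. Signal is ratiometric CCF4 fluorescence, 460/530 nm.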

Assay [9] shares this target. The assay can be described thus: qHTS assay for small molecule antagonists of thyroid hormone receptor beta signaling (AID 588547; active = well fitted inhibition curve with a large enough effect in the signal ratio, with a control signal flat, not every such curve was filed as active; the % refers to the signal ratio;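 note: cells stimulated with 0.4 nM T3 agonist during compound exposure; % is set by controls: 0 for no effect and ±100 for the full control effect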). Conditions: TR-UAS-bla HEK293, beta-lactamase ratio, antagonist mode, 18 h. In a few lines: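 Inhibition of T3-driven (0.4nM final) beta-lactamase reporter activity was measured over 0.59 nM to 92 uM compound after 18 h at 37 C. The cells were GripTite HEK293 TR-UAS-bla in charcoal/dextran-stripped serum, with CCF4 ratio read-out and IC50 from Hill fits.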

A short description of assay [10]: qHTS assay for small molecule activators of the nuclear factor-kappa B (NF-kB) signaling pathway (AID 651749; active = well fitted activation curve with a large enough effect in the signal ratio; the % refers to the signal ratio; note: % of control where 0% means no effect). Conditions: NF-kB-bla ME-180 cells, beta-lactamase FRET ratio, 16 h; stronger effect = higher value. In a few lines: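 Activation measured after 16 hr compound treatment at 37C, 5% CO2, of 2,000 ME-180 cells/well stably expressing an NF-kB response element–driven beta-lactamase reporter, via FRET-disruption fluorescence.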

Assay [11] addresses Tumor necrosis factor (Homo sapiens) (UniProt P01375). The experiment in a line: qHTS assay to identify small molecules that stimulate Tumor Necrosis Factor-alpha (TNF-alpha) secretion (AID 651757; active = well fitted curve in the direction sought with a large enough effect in the signal ratio; the % refers to the signal ratio; note: 0% is about no effect). In a few lines:
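Human monocytic THP-1 cells are plated, treated with compound and held at 37 C for 17 hrs. Labeled anti-TNF-alpha antibody mixture is then added; after 3 hr at room temperature, TR-FRET signal reports secreted TNF-alpha.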

A short description of assay [12]: qHTS assay to identify small molecules that stimulate interleukin-8 (IL-8) secretion (AID 651758; active = well fitted activation curve with a large enough effect in the signal ratio; the % refers to the signal ratio; note: 0% is about no effect). The gist of the method: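 Secreted IL-8 measured homogeneously by TR-FRET (two labelled anti-IL-8 antibodies, 1-3 h at room temperature) after a 16 h, 37 C compound treatment of THP-1 cells at 2000 cells/well.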
Assay [13] is described as follows: qHTS assay for small molecule agonists of the antioxidant response element (ARE) signaling pathway measured by Nrf2-dependant transcriptional activity (AID 720636; active = well fitted curve in the direction sought with a large enough effect in the repeat runs; an effect the other way counts as inactive or inconclusive; note: % of control where 0% means no effect). The gist of the method:
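Quantitative HTS format in HepG2 cells stably expressing an ARE-luciferase reporter; 16 hr compound treatment at 37 C, luciferase signal detected with ONE-Glo.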

Assay [14] has as its target Glucocorticoid receptor (Homo sapiens) (UniProt P04150). The assay can be described thus: qHTS assay for small molecule agonists of glucocorticoid receptor signaling (AID 588532; active = well fitted curve in the direction sought with a large enough effect in the signal ratio, with a control signal flat; the % refers to the signal ratio;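 note: 100% = dexamethasone at 0.1 µM and 0% = DMSO only wells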). Conditions: HeLa MMTV-bla, beta-lactamase ratio, agonist, 18 h; stronger effect = higher value; percent of dexamethasone control, DMSO zero. The gist of the method: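 Agonist-mode qHTS: GRE-driven beta-lactamase in HeLa cells exposed 18 h to titrated compounds (up to 92 uM), then CCF4 ratio read after 2 h at RT; Hill-fitted EC50, efficacy relative to 0.1 uM dexamethasone.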

For assay [15], the target named is Vitamin D3 receptor (Homo sapiens) (UniProt P11473). The assay can be described thus: qHTS assay for small molecule agonists of vitamin D receptor signaling (AID 588543).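 Note: 0% = DMSO basal and 100% = reference agonist control.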 The gist of the method:
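qHTS in agonist mode: compound titrations stimulate a VDR-driven β-lactamase reporter in HEK293T cells over 16 h at 37 °C. Response normalized to 50 nM 1α,25-dihydroxyvitamin D3 = 100%, DMSO = 0%; Hill fitting gives EC50 and maximal response.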

Assay [16] can be described thus: qHTS assay for environmental chemicals that activate the Aryl hydrocarbon Receptor (AhR) signaling pathway (AID 651777; active = well fitted curve in the direction sought with a large enough effect; an effect the other way counts as inactive or inconclusive; note: % of control where 0% means no effect; nearly all actives have a fitted effect of over 15% in size). The note with it: 1A2-DRE human hepatoma cells, luciferase, 24 h; activation: stronger effect = higher value. The gist of the method: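 Quantitative HTS in stably transfected human liver-derived cells whose luciferase gene sits downstream of the CYP1A2 promoter and dioxin response element. After 24 hr exposure at 37 C, One-Glo luminescence was measured.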

A short description of assay [17]: qHTS assay for small molecule disruptors of the mitochondrial membrane potential - 5 hr assay (AID 651755). Note: % is set by controls: 0 for no effect and ±100 for the full control effect; nearly all actives have a fitted effect of over 40% in size. In a few lines: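 Membrane-potential dye readout: red aggregate (540 ex/590 em) versus green monomer (490 ex/535 em) fluorescence after 30 min dye loading, following 5 hr compound exposure at 37C of overnight-plated HepG2 cells.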
The target of assay [18] is Nuclear receptor ROR-gamma (Homo sapiens) (UniProt P51449). The experiment in a line: qHTS assay for small molecule antagonists of the retinoid-related orphan receptor gamma (ROR-gamma) signaling pathway (AID 651802; active = well fitted curve in the direction sought with a large enough effect; an effect the other way counts as inactive or inconclusive;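 note: CHO cells with doxycycline-induced ROR-gamma expression; % is set by controls: 0 for no effect and ±100 for the full control effect; nearly all actives have a fitted effect of over 60% in size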). In a few lines: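 Steps: cells dispensed; compound or DMSO transferred by pin tool; doxycycline added to induce the ROR response element-driven luciferase; plates held 16hr at 37C; ONE-Glo added and luminescence measured.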
Nuclear receptor ROR-gamma (Homo sapiens), sequence (P51449 whole entry, looked up): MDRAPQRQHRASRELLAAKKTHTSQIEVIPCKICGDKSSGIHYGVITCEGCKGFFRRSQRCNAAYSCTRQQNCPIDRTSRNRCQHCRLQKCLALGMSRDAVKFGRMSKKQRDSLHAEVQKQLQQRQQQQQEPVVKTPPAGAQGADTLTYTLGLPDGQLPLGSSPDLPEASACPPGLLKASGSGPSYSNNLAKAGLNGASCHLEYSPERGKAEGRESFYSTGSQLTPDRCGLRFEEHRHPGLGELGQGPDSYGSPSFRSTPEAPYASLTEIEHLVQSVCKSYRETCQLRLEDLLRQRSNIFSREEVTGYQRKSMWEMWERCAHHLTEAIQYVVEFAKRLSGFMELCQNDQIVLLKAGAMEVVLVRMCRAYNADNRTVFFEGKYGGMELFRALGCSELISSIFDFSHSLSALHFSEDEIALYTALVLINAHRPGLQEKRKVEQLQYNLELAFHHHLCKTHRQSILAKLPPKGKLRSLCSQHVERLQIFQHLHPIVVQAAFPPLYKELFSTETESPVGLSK

Assay [19] deals with Bile acid receptor (Homo sapiens) (UniProt Q96RI1). The experiment in a line: qHTS assay for small molecule agonists of farnesoid X receptor signaling (AID 588527).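 Note: 0% = vehicle basal and 100% = reference agonist.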 Conditions: HEK293T FXR-UAS-bla, beta-lactamase ratio, 16 h; stronger effect = higher value. The gist of the method: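 Read-out: beta-lactamase reporter fluorescence with CCF4 substrate in GeneBLAzer FXR-UAS-bla HEK293T cells, after 16 h compound exposure at 37 C. Response scaled between DMSO basal (0%) and chenodeoxycholic acid at 100 uM (100%).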
Bile acid receptor (Homo sapiens), sequence (Q96RI1 whole entry, looked up): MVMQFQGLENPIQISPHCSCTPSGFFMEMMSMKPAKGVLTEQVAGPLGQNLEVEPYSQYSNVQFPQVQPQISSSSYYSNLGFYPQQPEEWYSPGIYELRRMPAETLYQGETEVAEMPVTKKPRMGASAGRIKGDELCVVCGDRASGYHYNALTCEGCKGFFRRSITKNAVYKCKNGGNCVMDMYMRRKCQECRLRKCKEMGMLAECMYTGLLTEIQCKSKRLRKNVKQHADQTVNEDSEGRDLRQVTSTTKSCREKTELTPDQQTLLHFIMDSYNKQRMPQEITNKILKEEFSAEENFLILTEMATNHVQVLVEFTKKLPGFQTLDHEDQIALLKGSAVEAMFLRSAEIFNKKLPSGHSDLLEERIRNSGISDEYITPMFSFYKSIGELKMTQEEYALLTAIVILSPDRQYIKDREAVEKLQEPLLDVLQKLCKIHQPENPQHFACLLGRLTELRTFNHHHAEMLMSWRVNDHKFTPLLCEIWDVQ

Assay [20] deals with Peroxisome proliferator-activated receptor gamma (Homo sapiens) (UniProt P37231). The experiment in a line: qHTS assay for small molecule agonists of peroxisome proliferator-activated receptor gamma signaling (AID 588536; active = well fitted curve in the direction sought with a large enough effect in the signal ratio, with a control signal flat, not every such curve was filed as active; the % refers to the signal ratio;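 note: 0% = DMSO basal wells and 100% = rosiglitazone at 2 µM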). The gist of the method:
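Beta-lactamase reporter read-out: CCF4 fluorescence (ex 405, em 460/530 nm) after 2 h at RT. HEK293 GeneBLAzer cells were treated for 16 h at 37 C. Hill fits gave EC50 and efficacy versus 2 uM rosiglitazone (100%) and DMSO (0%).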

Inconclusive results are not listed. The source made the active and inactive calls. Unless noted, calls come from the whole dose curve.

Glucocorticoid receptor (Homo sapiens), sequence (P04150 whole entry, looked up): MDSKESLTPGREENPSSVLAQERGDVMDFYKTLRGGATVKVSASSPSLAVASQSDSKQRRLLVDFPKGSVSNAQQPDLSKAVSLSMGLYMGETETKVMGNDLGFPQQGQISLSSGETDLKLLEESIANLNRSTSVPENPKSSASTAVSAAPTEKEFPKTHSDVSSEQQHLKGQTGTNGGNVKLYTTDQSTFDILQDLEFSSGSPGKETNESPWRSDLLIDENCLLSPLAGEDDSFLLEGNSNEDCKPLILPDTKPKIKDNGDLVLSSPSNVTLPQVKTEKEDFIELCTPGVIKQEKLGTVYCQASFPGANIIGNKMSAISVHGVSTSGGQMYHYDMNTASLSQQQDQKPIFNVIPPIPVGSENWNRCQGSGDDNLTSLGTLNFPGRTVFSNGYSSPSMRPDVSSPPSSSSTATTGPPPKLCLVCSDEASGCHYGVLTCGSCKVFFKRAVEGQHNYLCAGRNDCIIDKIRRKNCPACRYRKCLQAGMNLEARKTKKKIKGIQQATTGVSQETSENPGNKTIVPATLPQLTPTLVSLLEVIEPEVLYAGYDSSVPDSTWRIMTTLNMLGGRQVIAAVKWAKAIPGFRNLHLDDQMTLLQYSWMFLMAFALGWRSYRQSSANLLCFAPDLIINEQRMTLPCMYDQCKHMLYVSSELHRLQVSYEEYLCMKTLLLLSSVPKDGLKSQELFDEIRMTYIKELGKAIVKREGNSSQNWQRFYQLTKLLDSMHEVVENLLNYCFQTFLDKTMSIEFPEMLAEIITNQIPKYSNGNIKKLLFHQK
Tumor necrosis factor (Homo sapiens), sequence (P01375 whole entry, looked up): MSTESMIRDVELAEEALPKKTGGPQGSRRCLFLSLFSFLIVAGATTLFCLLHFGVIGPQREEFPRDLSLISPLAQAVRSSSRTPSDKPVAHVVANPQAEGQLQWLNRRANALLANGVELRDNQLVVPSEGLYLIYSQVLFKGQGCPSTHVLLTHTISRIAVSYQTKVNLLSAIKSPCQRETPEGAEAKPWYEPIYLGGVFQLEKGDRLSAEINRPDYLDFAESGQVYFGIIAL
Vitamin D3 receptor (Homo sapiens), sequence (P11473 whole entry, looked up): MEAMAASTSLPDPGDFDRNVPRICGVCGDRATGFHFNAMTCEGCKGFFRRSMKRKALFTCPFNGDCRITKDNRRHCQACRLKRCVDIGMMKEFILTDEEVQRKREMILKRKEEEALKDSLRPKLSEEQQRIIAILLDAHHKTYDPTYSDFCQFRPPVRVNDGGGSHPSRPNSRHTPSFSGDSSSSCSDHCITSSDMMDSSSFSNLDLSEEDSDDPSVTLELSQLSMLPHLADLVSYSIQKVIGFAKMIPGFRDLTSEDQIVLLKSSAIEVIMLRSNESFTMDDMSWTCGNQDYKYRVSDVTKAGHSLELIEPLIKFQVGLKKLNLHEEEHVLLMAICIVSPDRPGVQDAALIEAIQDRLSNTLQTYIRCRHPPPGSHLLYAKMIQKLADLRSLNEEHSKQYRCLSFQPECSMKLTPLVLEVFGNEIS
Peroxisome proliferator-activated receptor gamma (Homo sapiens), sequence (P37231 whole entry, looked up): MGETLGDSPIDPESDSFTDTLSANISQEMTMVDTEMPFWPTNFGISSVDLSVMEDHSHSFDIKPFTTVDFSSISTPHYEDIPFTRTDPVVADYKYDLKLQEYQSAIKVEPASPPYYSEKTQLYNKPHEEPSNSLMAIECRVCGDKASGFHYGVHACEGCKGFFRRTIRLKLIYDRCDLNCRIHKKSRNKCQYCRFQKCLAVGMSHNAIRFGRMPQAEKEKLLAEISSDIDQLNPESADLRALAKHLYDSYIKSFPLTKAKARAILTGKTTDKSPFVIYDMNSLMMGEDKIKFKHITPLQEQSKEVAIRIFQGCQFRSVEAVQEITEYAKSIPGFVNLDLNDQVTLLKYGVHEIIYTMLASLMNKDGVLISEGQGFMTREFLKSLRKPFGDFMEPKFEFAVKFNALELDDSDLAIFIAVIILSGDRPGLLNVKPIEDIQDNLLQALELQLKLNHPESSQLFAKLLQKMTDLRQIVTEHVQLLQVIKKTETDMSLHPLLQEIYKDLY
Thyroid hormone receptor beta (Homo sapiens), sequence (P10828 whole entry, looked up): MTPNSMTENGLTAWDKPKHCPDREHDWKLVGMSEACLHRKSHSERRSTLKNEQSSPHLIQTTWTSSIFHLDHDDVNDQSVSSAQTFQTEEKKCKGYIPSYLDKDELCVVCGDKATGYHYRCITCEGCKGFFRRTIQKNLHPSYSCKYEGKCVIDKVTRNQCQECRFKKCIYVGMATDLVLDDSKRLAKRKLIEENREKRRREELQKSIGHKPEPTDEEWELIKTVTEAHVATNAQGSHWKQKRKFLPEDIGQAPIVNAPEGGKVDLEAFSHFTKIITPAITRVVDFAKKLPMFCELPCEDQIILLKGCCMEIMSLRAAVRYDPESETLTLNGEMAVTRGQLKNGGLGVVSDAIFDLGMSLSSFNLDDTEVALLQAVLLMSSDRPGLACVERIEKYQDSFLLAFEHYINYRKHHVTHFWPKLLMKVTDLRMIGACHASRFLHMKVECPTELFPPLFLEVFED

With `ClC(Br)Br`, the Potency entry in assay [1], in [2], in [7], in assay [8], in [12] and in [13] was “inactive” throughout. The call in [3], in [4], in [6] and in assay [11] was inactive. Also, in assay [5], the max response was determined as 2.53%. Also, the activity change % (negative = inhibition) in assay [9] is 16% (inactive). Besides, in assay [10], the activation is 1.19% (inactive).
Regarding `c1ccoc1`, the Potency entry in [1], in assay [2], in assay [7] and in assay [8] was “inactive” throughout. Moreover, the activation was -5.47% (inactive) in assay [14], 0.149% (inactive) in assay [10] and -0.801% (inactive) in [16]. Further, the compound was called inactive in assay [3], in [4], in [15] and in [11]. The activity change % (negative = inhibition) in assay [9] was 20.3% (inactive).
Take `Cc1coc2c1CCC(C)C2` (stereo not given): the Potency entry in assay [1], in assay [2], in assay [8], in [17], in assay [12] and in [18] was “inactive” throughout. The Potency result in assay [13] was “inactive”. The activation in [14] was 1.47% (inactive); in assay [10] it was -0.0074% (inactive); in assay [16], 1.75% (inactive). For the same compound, the compound was called inactive in assay [3], in assay [4], in assay [6] and in [15]. Also, in assay [5], the max response was -2.44%. In [9], the activity change % (negative = inhibition) is 22.1% (inactive).
Consider `CCCCOCC1CO1` (stereo not given), for which the Potency entry in assay [1], in assay [2], in assay [7] and in assay [17] was “inactive” in each case. Further, the activation was -3.01% (inactive) in assay [19] and -2.49% (inactive) in [14]. Besides, the outcome in assay [4], in assay [6], in [20], in assay [15] and in assay [11] was inactive. Moreover, in assay [5], the max response worked out at 13.9%. Moreover, in assay [9], the activity change % (negative = inhibition) is 12.9% (inactive).
Take `C=CC(=O)OCCN(C)C`: the Potency result in assay [1], in assay [8], in assay [18] and in assay [13] was “inactive” throughout. In addition, the activation in [14] was 1.15% (inactive); in [10], -1.13% (inactive); in [16] it was 0.563% (inactive). Further, the outcome in assay [4], in assay [20] and in assay [11] was inactive. The max response in [5] turned out to be 29.8%. In assay [9], the activity change % (negative = inhibition) was -23.4% (inactive).
As for `O=C(O)C(Cl)(Cl)Br`, the Potency entry in [1], in assay [7], in assay [8], in assay [18] and in assay [13] was “inactive” each time. For the same compound, the activation is -1.03% (inactive) in [19], -2.11% (inactive) in assay [14] and 0.0306% (inactive) in [16]. Moreover, the compound was classed as inactive in [4], in assay [20], in [15] and in [11]. Also, in assay [9], the activity change % (negative = inhibition) is -3.52% (inactive).
As for `Clc1cc(Cl)c(Cl)c(Cl)c1`, the Potency entry in assay [1], in assay [8], in assay [17], in assay [12] and in assay [13] was “inactive” throughout. Moreover, the activation is 16.9% (inactive) in assay [14], -0.964% (inactive) in assay [10] and 0.248% (inactive) in assay [16]. The outcome in [4], in [20], in [15] and in [11] was inactive.
Turning to `c1ccc(C2CO2)cc1` (stereo not given), the Potency result in assay [1], in [7], in assay [12], in [18] and in [13] was “inactive” in each case. The activation in assay [14] is 9.49% (inactive); in [16], 0.299% (inactive). The outcome in assay [3], in [4], in assay [6], in assay [20], in assay [15] and in assay [11] was inactive. Besides, the max response in assay [5] is -22%.
`Nc1ccc(-c2ccccc2)cc1`: the Potency result in [1], in [2], in assay [8] and in [18] was “inactive” in each case. Also, the result in [4], in [15] and in assay [11] was inactive. Moreover, the activity change % (negative = inhibition) in assay [9] is -2.45% (inactive). Also, the activation in assay [10] was -0.257% (inactive); in assay [16], 12.6% (inactive).
